Hit rate of the full screen: of about 16,000 compounds, about 5,700 (36%) were called active. Another 24% or so got no clear call; they are omitted. Some of the results follow. Unmarked numbers belong to inactive results. Calls follow the shape of the dose curve; as a rule, active = well fitted curve in the direction sought with a large enough effect; inconclusive = small, poorly fitted or top-dose-only effect, or effect the other way; inactive = no such curve, though single readings can be large or run the other way.
target: Cytochrome P450 1A2 (Homo sapiens) (UniProt P05177); test: Cytochrome panel assay with activity outcomes; details: recombinant CYP, pro-luciferin dealkylation, luminescence, p450-cyp1a2; series mostly up to 57.1 µM
% is scaled to controls: 0 for no effect and ±100 for the full control effect.

Cytochrome P450 1A2 (Homo sapiens), sequence (P05177 whole entry, looked up): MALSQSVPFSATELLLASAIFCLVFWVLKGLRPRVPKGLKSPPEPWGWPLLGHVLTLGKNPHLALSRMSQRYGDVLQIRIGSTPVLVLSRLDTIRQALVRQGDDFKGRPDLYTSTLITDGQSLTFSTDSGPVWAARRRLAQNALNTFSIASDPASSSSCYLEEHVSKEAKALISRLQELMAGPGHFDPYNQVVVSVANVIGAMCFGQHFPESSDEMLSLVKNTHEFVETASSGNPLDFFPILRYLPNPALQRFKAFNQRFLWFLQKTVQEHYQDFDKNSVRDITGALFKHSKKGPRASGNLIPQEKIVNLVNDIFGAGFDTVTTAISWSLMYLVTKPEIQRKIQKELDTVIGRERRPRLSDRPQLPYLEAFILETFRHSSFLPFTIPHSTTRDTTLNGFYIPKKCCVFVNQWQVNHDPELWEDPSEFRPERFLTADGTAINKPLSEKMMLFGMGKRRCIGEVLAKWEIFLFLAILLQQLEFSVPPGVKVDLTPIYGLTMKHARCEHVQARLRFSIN

Compound	AC50	activity, negative = inhibition
Cc1ccc(-c2cc(C(F)F)n3ncc(C(=O)Nc4c(C)nn(Cc5c(Cl)cccc5Cl)c4C)c3n2)cc1	inactive	–
CC(C)C(=O)N[C@@H]1CCCN1C(=O)/C=C\c1ccccc1	–	0.0238% [at 11.4 µM]
CS(=O)(=O)Nc1cccc(-c2nc(Nc3ccccc3)c3ccccc3n2)c1	794 nM (active)	–
O=C(Cc1ccc(Br)cc1)OCC(=O)c1ccc2c(c1)OCCO2	12600 nM (active)	–
Fc1cccc(/C=N\N=C/c2cccc(F)c2)c1	200 nM (active)	–
CC1(C)O[C@H]2O[C@@H]([C@H](O)CON3C(=O)c4ccccc4C3=O)[C@H](O)[C@H]2O1	–	-10.7% [at 11.4 µM]
C[N+]1(C)CCC(OC(=O)C(c2ccccc2)c2ccccc2)CC1	inactive	–
COC(=O)c1ccc(NC(=O)c2ccccc2NS(=O)(=O)c2ccccc2)cc1	inactive	–
CCN(CC)c1ccc2cc(C(C)=O)c(=O)oc2c1	891 nM (active)	–
CN(CCc1ccccn1)Cc1ccc(Cl)cc1Cl	7080 nM (active)	–
Cc1noc(C)c1-c1ccc2ncnc(N(C)Cc3ccco3)c2c1	2510 nM (active)	–
Cc1[nH]c2c(C)cccc2c1CCNC(=O)c1ccc2c(c1[N+](=O)[O-])C(=O)c1ccccc1C2=O	inactive	–
Cc1nc2ccc3nc(NC(=O)c4ccc(S(=O)(=O)N5CCOCC5)cc4)sc3c2s1	inactive	–
Nc1ncnc2c1ncn2CCCCC(=O)O	–	-3.15% [at 11.4 µM]
CC(=O)N(C)c1nnc(-c2cnccn2)s1	6310 nM (active)	–
c1ccc(Nc2ncnc3ccc(-c4ccoc4)cc23)cc1	1580 nM (active)	–
O=C(N/N=C/c1c(Nc2cccc(C(F)(F)F)c2)nc2ccccn2c1=O)c1ccccc1	2820 nM (active)	–
COc1ncc2nc(CCc3ccccc3)c(=O)n(C3CC3)c2n1	3160 nM (active)	–
NCCNS(=O)(=O)c1ccc(N)cc1	–	-3.44% [at 11.4 µM]
COc1ccccc1NC(=O)C(C/C=C(\C)Cl)C(C)=O (configuration not stated)	12600 nM (active)	–
Cc1cc2c(c(=O)o1)[C@@H](O)[C@H]1O[C@@H]1C2=O	–	-3.99% [at 11.4 µM]
CCN(CC)C(=O)C(=O)N/N=C/c1cccc(Br)c1	10000 nM (active)	–
Cc1c(N2CCCC2)cc2c(c1NC(=O)c1ccccc1Cl)C(C)(C)CC2(C)C	–	-13.1% [at 2.29 µM]

Compound	AC50	activity, negative = inhibition
COc1cccc(Nc2ncc3nc(C)c(=O)n(CCc4ccccc4)c3n2)c1	5010 nM (active)	–
CC(C)n1nnnc1SCC(=O)NCCc1ccccc1	12600 nM (active)	–
CCOc1nc(N2CCCCC2)nc(-n2cc(-c3ccccc3)nn2)n1	2510 nM (active)	–
O=C1CCCC2=C1C(c1ccc(OS(=O)(=O)c3ccc(Cl)cc3)cc1)C1=C(CCCC1=O)O2	inactive	–
CS(=O)(=O)N1CCC2(CCCN(C(=O)Nc3cccc(C#N)c3)C2)CC1	inactive	–
Nc1ccc(O)c(C(=O)O)c1	inactive	–
O=c1oc(-c2ccco2)nc2c1cnn2-c1ccccc1	2000 nM (active)	–
Cc1noc(C)c1C(=O)N1CCC[C@@]2(CCN(Cc3nccs3)C2)C1	inactive	–
O=[N+]([O-])c1cccc(/C=N\Nc2ccc3ccccc3n2)c1O	794 nM (active)	–
Clc1ccc(C=Nc2ccc3c(c2)Cc2ccccc2-3)c(Cl)c1	794 nM (active)	–
COc1ccc(-c2csc3c2[N+]2=CCC=C2C3=O)cc1	501 nM (active)	–
CN=C(NC#N)NCCSC[C@H]1N=CN=C1C	inactive	–
CCCCN1CCC(COC(=O)c2cc(Cl)c(N)c3c2OCCO3)CC1	12600 nM (active)	–
COc1ccc(-c2nc3cnc(N4CCNCC4)nc3n(C3CC3)c2=O)cc1	6310 nM (active)	–
CCN(CC(=O)O)CC(=O)O	–	-5.21% [at 11.4 µM]
CCCCNC(=S)NNC(=O)c1csc2c1CCC(C)C2 (configuration not stated)	14100 nM (active)	–
O=C(CSc1ccc(Cl)cc1)Nc1cccc(-c2nc3ncccc3o2)c1	8910 nM (active)	–
N#Cc1cc(-c2ccccc2)cnc1Sc1ccc(Cl)cc1	1780 nM (active)	–
Cc1ccccc1-c1ccc2ncnc(N(C)C)c2c1	631 nM (active)	–
Cn1cccc1C(=O)N1CCC2(CC1)CN(c1ccncc1)C2	inactive	–
O=C(O)c1ccccc1C(=O)Nc1ccc(S(=O)(=O)Nc2nccs2)cc1	inactive	–
O=C(NCc1ccco1)c1nc2c(nnn2Cc2cccc(Cl)c2)c(=O)[nH]1	inactive	–
Clc1ccc(CCNc2nc3ccccc3s2)cc1	11200 nM (active)	–

Compound	AC50	activity, negative = inhibition
Cc1cc(NCCO)c2ccccc2n1	inactive	–
Cc1cccc(N(C)S(=O)(=O)c2ccc3[nH]c(=O)c(=O)[nH]c3c2)c1	inactive	–
Nc1cc(=O)[nH]c(SCC(=O)Nc2ccc(S(=O)(=O)N3CCOCC3)cc2)n1	inactive	–
O=c1sc2ccccc2n1CCCOc1ccccc1	15800 nM (active)	–
O=C(O)c1ccccc1OP(=O)(O)O	–	-1.68% [at 25.6 µM]
CC(C)OCCCN1CN(S(=O)(=O)c2cccc(Cl)c2)c2nc3ccccc3nc21	14100 nM (active)	–
COc1ccc(Nc2ncc(C(=O)N3CCN(Cc4ccccc4)CC3)c3ccccc23)cc1	inactive	–
Cc1noc(C)c1-c1nc(Nc2ccncc2)c2ccccc2n1	100 nM (active)	–
Clc1ccccc1-c1nc(-c2ccncc2)no1	79.4 nM (active)	–
CCOCC(=O)Nc1cc(-c2cn3cccnc3n2)ccc1C	50.1 nM (active)	–
N#C/C(=C\c1cc(Cl)cc(Cl)c1O)C(=O)NC1CCCCC1	5010 nM (active)	–
CC(CC(=O)O)CC(=O)Nc1ccc(S(N)(=O)=O)cc1 (configuration not stated)	inactive	–
Cc1cc2c(nc1C)CCCN2C[C@@H](O)CN1CCN(C)CC1	–	-2.48% [at 11.4 µM]
Cc1noc(C)c1-c1nc(Nc2ccccc2)c2ccccc2n1	251 nM (active)	–
Cc1noc(NS(=O)(=O)c2ccc(N/C=C\C(=O)c3ccc4c(c3)OCO4)cc2)c1C	inactive	–
Oc1ccc([C@@H]2CNCCc3c2cc(O)c(O)c3Cl)cc1	inactive	–
N#Cc1ccc(C(c2nnnn2C2CCCC2)N2CCC(Cc3ccccc3)CC2)cc1 (configuration not stated)	inactive	–
COc1ccc(-c2csc(NC(=O)CCn3cnc4ccccc4c3=O)n2)cc1OC	inactive	–
CC(C)OC(=O)CC12CN(C)CC(CC(=O)OC(C)C)(CN(C)C1)C2=O	inactive	–
COc1cccc(-c2nc(NCc3cccnc3)c3ccccc3n2)c1	158 nM (active)	–
Cn1c(=O)c2c(nc(NCCNc3nc4c(c(=O)n(C)c(=O)n4C)n3C)n2C)n(C)c1=O	–	-0.53% [at 11.4 µM]
O=S1(=O)C=C(N2CCOCC2)c2ccccc21	14100 nM (active)	–
CCCCCCCCC[n+]1cccc2c3ccccc3ccc21	15800 nM (active)	–

Compound	AC50	activity, negative = inhibition
Cc1cc(C)nc(NS(=O)(=O)c2ccc(N)cc2)n1	inactive	–
CCNc1ncc2ncc(=O)n(C[C@H]3CCCO3)c2n1	10000 nM (active)	–
CCc1nc(SCC(=O)c2ccc(Cl)s2)c2oc3ccccc3c2n1	251 nM (active)	–
CN1CCC(=C2c3ccccc3C=Cc3ccccc32)CC1	inactive	–
CC(C)=CCC/C(C)=C/CO/N=C1/C[C@@H](O)[C@@H](O)[C@@H]2[C@@H]3C(=O)N(C4CCCCC4)C(=O)[C@H]3CC[C@H]12	–	-2.85% [at 11.4 µM]
Cc1ccc(C)n1CCN1CCN(CC(=O)Nc2cc(C(F)(F)F)ccc2Cl)CC1	25100 nM (active)	–
CCOc1ccc(OCC)c(-c2c(=O)n(OCc3ccccc3C(=O)OC)c3ccccc3[n+]2[O-])c1	inactive	–
N#Cc1cccc(-c2ccc3ncnc(NC4CCNCC4)c3c2)c1	15800 nM (active)	–
CC(=O)SC[C@@H](Cc1ccccc1)C(=O)NCC(=O)OCc1ccccc1	2510 nM (active)	–
Cn1c(SCC(=O)c2ccc3c(c2)Cc2ccccc2-3)nnc1-c1ccccc1	6310 nM (active)	–
CC(C)N(CCNC(=O)C1CCN(S(=O)(=O)N2CCOCC2)CC1)Cc1ccccc1	inactive	–
O=C(Nc1cccc(-c2cn3cccnc3n2)c1)c1ccco1	31.6 nM (active)	–
CCCCN1C(=O)C(NC(=O)C2CC2)(C(F)(F)F)C2=C1CC(C)(C)CC2=O (configuration not stated)	inactive	–
CCOC(=O)C1=C(c2ccccc2)N=c2s/c(=C\c3cc(OC)c(OC)c(OC)c3)c(=O)n2C1c1cccs1 (configuration not stated)	inactive	–
CC1Cc2ccccc2N1C(=O)CN1C(=O)COc2ccccc21 (configuration not stated)	inactive	–
Nc1nc2c(nc(Br)n2[C@@H]2O[C@H]3COP(=O)(O)O[C@@H]3[C@H]2O)c(=O)[nH]1	inactive	–
O=C(Nc1cc(C(F)(F)F)ccc1-n1cncn1)c1ccc(Br)cc1	562 nM (active)	–
COCCCNC(=O)/C=C/c1cccc(Cl)c1	6310 nM (active)	–
Cc1[nH]nc(Nc2ccccc2)c1[N+](=O)[O-]	1000 nM (active)	–
COc1ccc(C(C(=O)NC2CCCCC2)N(C(=O)CCCC(=O)Nc2ccccn2)c2ccc3c(c2)OCCO3)cc1 (configuration not stated)	inactive	–
C[N+](C)(C)CCCCCCCCCC[N+](C)(C)C	inactive	–
COc1ccc(-c2cc(C(F)(F)F)n3nc(C(=O)N4CCCCC4)cc3n2)cc1	15800 nM (active)	–
Cc1nc2nc[nH]n2c(=O)c1NC(=O)CC12CC3CC(CC(C3)C1)C2	inactive	–

Reference: PubChem BioAssay AID1851 (National Center for Advancing Translational Sciences (NCATS), 2009)
